# Measured values reported in PubChem BioAssay AID2284136 (EPA ToxCast).
# The source made the active and inactive calls. Rule for the calls: active = hit-call score of the fitted dose curve at least 0.9, where 1 is the maximum; inactive = score below 0.9.
# Target: Tyrosine-protein phosphatase non-receptor type 11 (Homo sapiens) (UniProt Q06124)
# Assay: ERF_FR_ENZ_hPTPN11: Eurofins (ERF) Enzymatic Assay for human Phosphatase Receptor (PTPN11/SHP2)
# Protocol: ERF_FR_ENZ_hPTPN11 is a biochemical, single-readout assay that uses extracted gene-proteins in a cell-free assay. Measurements were taken 0.5 hour after chemical dosing in a 96-well plate. See SHP2 Human Phosphatase Enzymatic Assay, PhosphataseProfiler.ERF_FR_ENZ_hPTPN11 is an assay component calculated from the ERF_FR_ENZ_hPTPN11 assay. It is designed to measure enzyme activity using a type of enzyme reporter as detected by fluorescence intensity with spectrophotometry technology.Data from the assay component ERF_FR_ENZ_hPTPN11 was analyzed at the assay endpoint, ERF_FR_ENZ_hPTPN11, in the positive analysis fitting direction relative to DMSO as the negative control and baseline of activity. Using a type of enzyme reporter, loss-of-signal activity can be used to understand changes in enzymatic activity as they relate to gene PTPN11. To generalize the intended target to other relatable targets, this assay endpoint is annotated to the phosphatase intended target family, where the subfamily is protein tyrosine phosphatase.
# Human recombinant phosphatase PTPN11 (SHP-2) expressed in E. coli is used. Test compound and/or vehicle is preincubated with 45 ng/ml enzymeo for 15 minutes at 37 C in modified HEPES buffer pH 7.2. The reaction is initiated by addition of 100 uM DiFMUP for 60 minutes. Determination of the amount of DiFMU formed is read spectrofluorimetrically at 358 nm/450 nm. […]
# Sequence of Tyrosine-protein phosphatase non-receptor type 11 (Homo sapiens) (Q06124 whole entry, looked up): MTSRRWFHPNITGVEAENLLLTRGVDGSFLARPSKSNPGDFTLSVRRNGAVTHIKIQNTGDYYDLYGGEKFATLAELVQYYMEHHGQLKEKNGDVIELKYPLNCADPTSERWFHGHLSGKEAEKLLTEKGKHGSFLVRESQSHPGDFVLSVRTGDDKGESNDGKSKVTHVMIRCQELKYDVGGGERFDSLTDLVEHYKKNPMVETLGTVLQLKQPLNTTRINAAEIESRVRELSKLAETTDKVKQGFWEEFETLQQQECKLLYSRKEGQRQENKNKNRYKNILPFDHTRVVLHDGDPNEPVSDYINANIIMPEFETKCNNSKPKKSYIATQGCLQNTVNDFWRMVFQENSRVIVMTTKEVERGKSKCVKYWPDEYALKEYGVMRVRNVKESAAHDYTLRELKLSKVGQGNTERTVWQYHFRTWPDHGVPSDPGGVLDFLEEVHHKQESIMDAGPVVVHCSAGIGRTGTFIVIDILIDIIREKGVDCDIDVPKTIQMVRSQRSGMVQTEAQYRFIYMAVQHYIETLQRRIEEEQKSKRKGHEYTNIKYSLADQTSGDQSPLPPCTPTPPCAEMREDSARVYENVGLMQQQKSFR
row,Structure (SMILES),AC50
1,O=C(/C=C/c1ccc(O)cc1)CC(=O)/C=C/c1ccc(O)cc1,0.28 nM (active)
